Source: PubChem (Broad Institute)
aSyn UTR act: Activators working through SNCA 5'UTR binding (MLPCN) | activity score, % (tested at 7.5 µM), hits read low | 300,000 compounds, 7.1% hits | alpha-synuclein 5'UTR reporter, activators screen; in the data active means activity score below about -60%
* marks the source's active call; other numbers are inactive results. A selection follows.

How did Cc1cc(=O)oc2cc(NC(=O)c3ccnn3C)ccc12 do in these assays?
aSyn UTR act: -135*

Results for COc1cccc(-c2cc(C(=O)N3CCCCC3C)no2)c1 (configuration not stated) ?
aSyn UTR act: -162*

What do the screens show for `C#CCn1c(=NC(=O)c2ccc(Cl)s2)sc2cccc(OC)c21`?
aSyn UTR act: -79*

How did CC(C(Sc1ccccc1N)c1ccccc1)[N+](=O)[O-] (configuration not stated) do in these assays?
aSyn UTR act: -83*

How did NNc1ccc(Cl)c(C(=O)O)c1 do in these assays?
aSyn UTR act: -180*

How did O=c1[nH]n(Cc2ccccc2)c(=O)c2ccccc12 do in these assays?
aSyn UTR act: -68*

What do the screens show for `Cc1ccc(NC(=O)c2cnn(-c3ccccc3)c2C)c(C)c1`?
aSyn UTR act: -212*

What do the screens show for `COC(=O)c1cc(NC(=O)c2c(Cl)nc3sccn23)cc(C(=O)OC)c1`?
aSyn UTR act: 80

Results for O=C(Nc1ccc(NC(=O)c2ccccc2)nc1)c1ccncc1 ?
aSyn UTR act: -81*

What do the screens show for `c1ccc(-c2csc(NC3=NCCCCC3)n2)cc1`?
aSyn UTR act: -99*

What do the screens show for `CCC(=O)N1CCN(c2nc3ccc(Br)cc3s2)CC1`?
aSyn UTR act: -117*

What do the screens show for `Cc1csc(NC(=O)c2ccccc2O)n1`?
aSyn UTR act: -84*

How did O=C(Nc1ccc2ccccc2c1)c1cccc(F)c1 do in these assays?
aSyn UTR act: -117*

What do the screens show for `Nc1cc(Cl)nc(N/N=C/c2ccccc2[N+](=O)[O-])n1`?
aSyn UTR act: -188*

What do the screens show for `Cc1ccc2oc(-c3ccc(C)c(NC(=O)Cc4cccs4)c3)nc2c1`?
aSyn UTR act: -142*

What do the screens show for `CCCc1cc(=O)n2c([nH]c3ccccc32)c1C#N`?
aSyn UTR act: -70*

What do the screens show for `CCCSc1nnc(NC(=O)Nc2ccccc2)s1`?
aSyn UTR act: -92*

What do the screens show for `COc1ccc(N=Cc2c(O)[nH]c3ccccc23)cc1`?
aSyn UTR act: -144*

How did CC1CC(=O)NN=C1c1ccc(NCCO)c([N+](=O)[O-])c1 (configuration not stated) do in these assays?
aSyn UTR act: 76

Results for COc1ccc(-c2n(CC(=O)OC3CC(C)CCC3C(C)C)c3ccccc3[n+]2C)cc1 (configuration not stated) ?
aSyn UTR act: 101

How did O=C(Nc1ccc2c(c1)OCCO2)C(=S)NCc1ccccc1 do in these assays?
aSyn UTR act: -96*

Results for COc1ccc(-c2nnc(SCC(=O)Nc3cccc(Cl)c3)o2)cc1 ?
aSyn UTR act: -179*

Results for COc1ccc(C(=O)NCCSc2ccccc2)cc1OC ?
aSyn UTR act: -129*

Results for Cc1ccc2nc(COc3ccc(Cl)cc3)cc(=O)n2c1 ?
aSyn UTR act: -109*

Results for Cn1cc(/C=C(\C#N)C(=O)Nc2ccccc2O)c2ccccc21 ?
aSyn UTR act: -118*

How did O=C(NC(=S)N1CCCCC1)c1csc([N+](=O)[O-])c1 do in these assays?
aSyn UTR act: -87*

Results for CCOc1cc(/C=N/Nc2ccc(C(=O)O)cc2)ccc1OC(=O)c1ccccc1C ?
aSyn UTR act: -91*

What do the screens show for `Cc1ccc2c(c1)COc1c3ccc(C(=O)N[C@@H](C)CO)cc3nn1-2`?
aSyn UTR act: -154*

Results for Cc1cc(C)n2ncc(/C(N)=N/OC(=O)c3ccccc3F)c2n1 ?
aSyn UTR act: -100*

How did O=C(Nc1nc(-c2nc3ccccc3s2)cs1)C1CC1 do in these assays?
aSyn UTR act: -96*

What do the screens show for `COc1ccccc1-c1nc(-c2ccc(Br)o2)no1`?
aSyn UTR act: -95*

What do the screens show for `O=C(c1ccc2c3n(nc2c1)-c1ccc(Cl)cc1CO3)N1CCOCC1`?
aSyn UTR act: -109*

How did Fc1cccc(/C=N/Nc2ncnc3nc[nH]c23)c1 do in these assays?
aSyn UTR act: -93*

What do the screens show for `COc1ccc(-c2cn3c(C)c(C(=O)Nc4cccc(NC(C)=O)c4)sc3n2)cc1`?
aSyn UTR act: -100*

Results for O=c1c2ccccc2nc(SCc2nc3ccccc3s2)n1CCCO ?
aSyn UTR act: -182*

Results for Cc1cccc(-c2nc(C#N)c(NCC3CCCO3)o2)c1 (configuration not stated) ?
aSyn UTR act: -112*

How did N/C(=N\OC(=O)c1cc([N+](=O)[O-])ccc1Cl)c1cccnc1 do in these assays?
aSyn UTR act: 88

How did CC(C)(C)C1CCC(C(=O)Nc2nccs2)CC1 (configuration not stated) do in these assays?
aSyn UTR act: -102*

What do the screens show for `O=C(Nc1ccc(-c2nc3ccccc3o2)cc1)c1ccc2c(c1)OCO2`?
aSyn UTR act: -66*

What do the screens show for `O=C(NCCc1ccccc1)/C(=N\O)c1ccccc1`?
aSyn UTR act: -107*

Results for Fc1ccccc1-c1nc(-c2ccc(Cl)cc2)no1 ?
aSyn UTR act: -203*

How did CN(C)c1ccc(C(=O)/C=C/c2ccccc2)cc1 do in these assays?
aSyn UTR act: -159*

What do the screens show for `CCOc1ccc(NC(=O)C2C3CC/C=C\CCC32)cc1` (configuration not stated)?
aSyn UTR act: -87*

How did c1ccc(SCCN2CCc3ccccc3C2)cc1 do in these assays?
aSyn UTR act: -97*

Results for CC1CCc2c(sc3ncn(CCO)c(=O)c23)C1 (configuration not stated) ?
aSyn UTR act: -116*

What do the screens show for `CCOC(=O)c1c(C)[nH]c(C2=NNC(=Nc3ccccc3OC)SC2)c1C`?
aSyn UTR act: -90*

Results for BrCCOCCOc1ccc2ccccc2c1 ?
aSyn UTR act: -130*

How did N#Cc1c(NC(=O)c2ccco2)sc2c1CCC2 do in these assays?
aSyn UTR act: -133*

How did CC(=O)N1CCN=C1SCc1ccc(C(F)(F)F)cc1 do in these assays?
aSyn UTR act: -85*

Results for O=C(/C=C\c1ccco1)c1ccc(NC(=O)c2ccco2)cc1 ?
aSyn UTR act: -143*

Results for COc1ccccc1NC(=O)COc1ccc2c(c1)OCO2 ?
aSyn UTR act: -76*

How did N/C(=N\OC(=O)c1ccc([N+](=O)[O-])cc1)c1ccc(Br)cc1 do in these assays?
aSyn UTR act: -81*

What do the screens show for `O=C(O)c1ccc2c(=O)n3c(nc2c1)/C(=C/c1ccc(F)cc1)CC3`?
aSyn UTR act: -73*

What do the screens show for `COc1ccc(CC(=O)N(C)Cc2ccc(Cl)cc2)cc1S(=O)(=O)N1CCOCC1`?
aSyn UTR act: -115*

How did C=CCn1c(SCc2csc(-c3ccc(Cl)cc3)n2)nnc1-c1ccccc1OC do in these assays?
aSyn UTR act: -64*

Results for COc1ccc(Cc2nc(-c3ccccn3)no2)cc1 ?
aSyn UTR act: -120*

How did CS(=O)(=O)Nc1ccc(C(=O)NCCC2=CCCCC2)cc1 do in these assays?
aSyn UTR act: -109*

Results for Cc1cccc(N=C2NN=C(c3ccccc3F)CS2)c1C ?
aSyn UTR act: -102*

What do the screens show for `Cc1nc(NC(=S)NC(=O)c2cccs2)ccc1Br`?
aSyn UTR act: -161*

How did CCc1ccc(C(=O)Nc2cc(C)ccc2F)s1 do in these assays?
aSyn UTR act: -143*

What do the screens show for `O=S(=O)(c1ccc2c(c1)C(=NO)c1cc(S(=O)(=O)N3CCCCC3)ccc1-2)N1CCCCC1`?
aSyn UTR act: 96

What do the screens show for `O=C(CSc1ccc(-c2ccccc2)nn1)N1CCCCC1`?
aSyn UTR act: -155*

How did Fc1ccc(CSc2nnc(-c3ccccn3)o2)cc1 do in these assays?
aSyn UTR act: -196*

What do the screens show for `Cc1ccc(C(=O)NC(=S)Nc2cc(-c3nc4ccccc4s3)ccc2C)cc1`?
aSyn UTR act: -95*

Results for O=C(Nc1ccccc1C(=O)Nc1ccc2c(c1)OCO2)c1ccco1 ?
aSyn UTR act: -74*

What do the screens show for `Cc1ccc(NC(=O)C(C)SCc2ccccc2)cc1` (configuration not stated)?
aSyn UTR act: -87*
